# Measurements published in paper PMC7862700, “An all-to-all approach to the identification of sequence-specific readers for epigenetic DNA modifications on cytosine”.
# Columns and labels:
# Assay in all cases: DAPPL (digital affinity profiling via proximity ligation, sequencing); 10 mM Tris-HCl pH 7.5, 50 mM NaCl, 1 mM DTT, 4% glycerol, room temperature, 30 min; GST-TFs on glutathione beads, 16-mer random dsDNA library, 0.1% formaldehyde crosslink after washing; high values mean tight binding
# FLI1 = target: T1, FLI1 (Homo sapiens, UniProt Q01543 1-452); settings: protein: recombinant; tags: N-terminal GST; dsDNA, one strand shown
# T1 sequence: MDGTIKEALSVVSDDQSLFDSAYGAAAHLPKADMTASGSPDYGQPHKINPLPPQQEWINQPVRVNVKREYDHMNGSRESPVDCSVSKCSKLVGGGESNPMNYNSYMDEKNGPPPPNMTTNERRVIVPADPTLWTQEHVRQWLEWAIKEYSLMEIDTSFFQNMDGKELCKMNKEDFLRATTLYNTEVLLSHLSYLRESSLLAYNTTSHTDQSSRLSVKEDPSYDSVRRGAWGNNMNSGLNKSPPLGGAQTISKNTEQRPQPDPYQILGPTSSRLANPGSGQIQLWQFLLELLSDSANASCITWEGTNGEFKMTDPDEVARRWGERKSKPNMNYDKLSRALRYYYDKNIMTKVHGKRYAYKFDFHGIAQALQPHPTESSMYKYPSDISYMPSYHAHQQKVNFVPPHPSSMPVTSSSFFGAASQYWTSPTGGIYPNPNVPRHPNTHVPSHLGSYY
# In short: (§1)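 GST fusions of human transcription factors were expressed in yeast and captured with glutathione beads. Once given DNA barcodes and pooled alongside a tag-only sample, they were incubated for 30 min at room temperature with 200 nmole of a random double-stranded 16-mer DNA library in Tris/NaCl/DTT/glycerol buffer, then washed, crosslinked (0.1% formaldehyde), proximity-ligated, PCR-amplified and sequenced on an Illumina NextSeq500. The binding signal of each hexamer is its read frequency for a factor divided by its frequency for the tag-only sample.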
# ELK1 = target: T2, ELK1 (Homo sapiens, UniProt P19419 1-428); settings: protein: recombinant; tags: N-terminal GST; dsDNA, one strand shown
# T2 sequence: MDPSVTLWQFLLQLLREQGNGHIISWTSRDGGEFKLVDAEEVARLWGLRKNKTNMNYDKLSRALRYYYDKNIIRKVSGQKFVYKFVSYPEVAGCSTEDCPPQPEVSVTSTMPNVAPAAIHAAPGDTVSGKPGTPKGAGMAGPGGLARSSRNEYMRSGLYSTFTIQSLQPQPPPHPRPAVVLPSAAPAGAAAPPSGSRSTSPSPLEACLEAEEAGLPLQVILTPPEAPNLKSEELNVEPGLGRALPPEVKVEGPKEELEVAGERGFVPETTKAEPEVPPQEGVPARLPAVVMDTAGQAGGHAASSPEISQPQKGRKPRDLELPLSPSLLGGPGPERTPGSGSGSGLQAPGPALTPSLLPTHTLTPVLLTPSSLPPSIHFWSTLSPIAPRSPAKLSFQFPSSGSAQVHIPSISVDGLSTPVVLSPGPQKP
# In short: as §1
# GABPA = target: T3, GABPA (Homo sapiens, UniProt Q06546 1-454); settings: protein: recombinant; tags: N-terminal GST; dsDNA, one strand shown
# T3 sequence: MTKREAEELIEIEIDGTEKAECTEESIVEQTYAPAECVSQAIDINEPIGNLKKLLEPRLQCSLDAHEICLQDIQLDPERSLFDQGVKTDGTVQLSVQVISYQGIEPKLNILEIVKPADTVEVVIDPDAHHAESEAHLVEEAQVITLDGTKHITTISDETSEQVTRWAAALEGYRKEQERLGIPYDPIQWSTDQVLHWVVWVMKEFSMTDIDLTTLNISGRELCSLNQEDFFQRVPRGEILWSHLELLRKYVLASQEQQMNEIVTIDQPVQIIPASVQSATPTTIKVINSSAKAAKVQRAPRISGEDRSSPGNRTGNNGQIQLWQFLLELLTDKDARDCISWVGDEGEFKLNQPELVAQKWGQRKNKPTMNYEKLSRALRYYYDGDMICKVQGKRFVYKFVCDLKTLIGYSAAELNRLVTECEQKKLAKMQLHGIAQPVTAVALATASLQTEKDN
# In short: as §1
# ERG = target: T4, ERG (Homo sapiens, UniProt P11308 1-479); settings: protein: recombinant; tags: N-terminal GST; dsDNA, one strand shown
# T4 sequence: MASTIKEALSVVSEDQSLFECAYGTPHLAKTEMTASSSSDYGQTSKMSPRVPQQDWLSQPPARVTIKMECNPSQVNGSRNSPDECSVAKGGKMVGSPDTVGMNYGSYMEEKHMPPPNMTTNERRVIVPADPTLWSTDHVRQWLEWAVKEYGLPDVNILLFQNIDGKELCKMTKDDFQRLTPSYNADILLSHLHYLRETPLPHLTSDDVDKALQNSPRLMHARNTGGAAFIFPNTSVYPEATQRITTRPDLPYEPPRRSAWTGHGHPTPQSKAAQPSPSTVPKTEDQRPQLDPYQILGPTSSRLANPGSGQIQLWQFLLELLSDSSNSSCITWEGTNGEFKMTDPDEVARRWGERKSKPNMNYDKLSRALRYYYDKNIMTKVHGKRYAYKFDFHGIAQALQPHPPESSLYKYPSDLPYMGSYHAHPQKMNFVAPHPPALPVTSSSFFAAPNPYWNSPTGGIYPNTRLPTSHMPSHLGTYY
# In short: as §1
# ELF1 = ELF1 (Homo sapiens, UniProt P32519 1-619); settings: protein: recombinant; tags: N-terminal GST; dsDNA, one strand shown
# ELF1, sequence (P32519 whole entry): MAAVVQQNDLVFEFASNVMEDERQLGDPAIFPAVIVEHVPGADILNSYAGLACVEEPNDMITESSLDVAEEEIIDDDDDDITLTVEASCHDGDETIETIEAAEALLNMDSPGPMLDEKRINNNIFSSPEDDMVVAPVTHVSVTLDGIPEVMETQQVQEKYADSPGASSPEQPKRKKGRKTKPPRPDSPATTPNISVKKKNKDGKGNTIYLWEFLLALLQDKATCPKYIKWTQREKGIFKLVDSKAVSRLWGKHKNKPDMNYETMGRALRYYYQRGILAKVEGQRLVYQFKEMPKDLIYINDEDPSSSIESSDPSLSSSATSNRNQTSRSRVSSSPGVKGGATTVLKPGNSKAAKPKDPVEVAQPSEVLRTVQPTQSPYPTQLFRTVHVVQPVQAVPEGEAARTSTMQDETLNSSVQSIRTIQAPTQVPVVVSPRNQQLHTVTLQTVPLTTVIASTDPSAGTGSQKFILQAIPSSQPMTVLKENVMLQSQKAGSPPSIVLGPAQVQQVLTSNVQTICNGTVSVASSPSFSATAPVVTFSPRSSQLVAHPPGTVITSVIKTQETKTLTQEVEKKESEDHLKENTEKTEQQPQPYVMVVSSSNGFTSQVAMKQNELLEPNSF
# In short: as §1
# EHF = target: T5, EHF (Homo sapiens, UniProt Q9NZC4 1-300); settings: protein: recombinant; tags: N-terminal GST; dsDNA, one strand shown
# T5 sequence: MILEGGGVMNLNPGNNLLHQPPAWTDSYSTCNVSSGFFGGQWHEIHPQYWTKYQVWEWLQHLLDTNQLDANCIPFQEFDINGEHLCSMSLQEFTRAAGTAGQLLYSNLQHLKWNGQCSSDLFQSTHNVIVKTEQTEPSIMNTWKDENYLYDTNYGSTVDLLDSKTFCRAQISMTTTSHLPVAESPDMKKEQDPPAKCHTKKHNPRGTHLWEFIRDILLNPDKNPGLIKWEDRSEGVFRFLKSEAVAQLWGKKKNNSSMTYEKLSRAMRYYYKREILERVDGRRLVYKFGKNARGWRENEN
# In short: as §1
# SPI1 = SPI1 (Homo sapiens, UniProt P17947 1-270); settings: protein: recombinant; tags: N-terminal GST; dsDNA, one strand shown
# In short: as §1
# SPIB = SPIB (Homo sapiens, UniProt Q01892 1-262); settings: protein: recombinant; tags: N-terminal GST; dsDNA, one strand shown
# SPIB, sequence (Q01892 whole entry): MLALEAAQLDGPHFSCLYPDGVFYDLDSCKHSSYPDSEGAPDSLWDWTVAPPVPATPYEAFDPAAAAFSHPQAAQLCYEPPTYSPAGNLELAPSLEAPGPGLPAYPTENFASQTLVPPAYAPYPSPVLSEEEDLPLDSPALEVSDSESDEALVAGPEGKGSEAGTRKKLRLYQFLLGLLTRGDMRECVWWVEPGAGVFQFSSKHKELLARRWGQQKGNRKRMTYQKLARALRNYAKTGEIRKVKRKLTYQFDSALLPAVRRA
# In short: as §1
# ELK3 = target: T6, ELK3 (Homo sapiens, UniProt P41970 1-407); settings: protein: recombinant; tags: N-terminal GST; dsDNA, one strand shown
# T6 sequence: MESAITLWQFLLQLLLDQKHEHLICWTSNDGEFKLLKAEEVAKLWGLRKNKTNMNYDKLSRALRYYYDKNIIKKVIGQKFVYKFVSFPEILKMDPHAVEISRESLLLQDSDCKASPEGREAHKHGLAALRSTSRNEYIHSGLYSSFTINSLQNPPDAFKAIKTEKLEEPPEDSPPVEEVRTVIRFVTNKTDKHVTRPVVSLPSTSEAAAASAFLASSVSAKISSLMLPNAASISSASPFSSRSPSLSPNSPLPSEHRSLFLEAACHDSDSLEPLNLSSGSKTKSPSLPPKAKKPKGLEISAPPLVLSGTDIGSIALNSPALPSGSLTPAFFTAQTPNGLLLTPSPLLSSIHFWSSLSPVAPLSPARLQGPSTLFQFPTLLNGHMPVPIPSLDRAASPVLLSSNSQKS
# In short: as §1
# FEV = target: T7, FEV (Homo sapiens, UniProt Q99581 1-238); settings: protein: recombinant; tags: N-terminal GST; dsDNA, one strand shown
# T7 sequence: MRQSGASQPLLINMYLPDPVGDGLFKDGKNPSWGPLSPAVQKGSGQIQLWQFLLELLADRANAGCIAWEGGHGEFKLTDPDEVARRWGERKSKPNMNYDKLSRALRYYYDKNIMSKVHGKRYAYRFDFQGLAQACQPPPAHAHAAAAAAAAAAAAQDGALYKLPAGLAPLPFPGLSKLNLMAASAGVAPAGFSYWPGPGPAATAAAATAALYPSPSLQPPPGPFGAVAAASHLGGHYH
# In short: as §1
# ETV5 = ETV5 (Homo sapiens, UniProt P41161 1-510); settings: protein: recombinant; tags: N-terminal GST; dsDNA, one strand shown
# ETV5, sequence (P41161 whole entry): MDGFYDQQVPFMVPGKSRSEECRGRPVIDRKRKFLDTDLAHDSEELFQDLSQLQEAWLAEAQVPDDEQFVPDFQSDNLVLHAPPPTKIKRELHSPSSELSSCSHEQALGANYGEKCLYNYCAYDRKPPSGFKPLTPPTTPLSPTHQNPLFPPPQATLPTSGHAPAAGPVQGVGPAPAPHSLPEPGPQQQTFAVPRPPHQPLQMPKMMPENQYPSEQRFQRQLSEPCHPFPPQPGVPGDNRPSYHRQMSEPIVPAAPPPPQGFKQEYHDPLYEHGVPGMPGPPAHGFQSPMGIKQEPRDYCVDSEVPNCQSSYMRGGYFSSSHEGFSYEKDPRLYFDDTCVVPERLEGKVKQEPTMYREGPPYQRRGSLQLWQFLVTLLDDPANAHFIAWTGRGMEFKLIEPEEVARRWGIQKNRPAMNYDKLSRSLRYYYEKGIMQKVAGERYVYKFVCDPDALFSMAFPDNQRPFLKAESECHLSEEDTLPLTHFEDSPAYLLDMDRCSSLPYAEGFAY
# In short: as §1
# HSF1 = HSF1 (Homo sapiens, UniProt Q00613 1-529); settings: protein: recombinant; tags: N-terminal GST; chain copies: 3; dsDNA, one strand shown
# HSF1, sequence (Q00613 whole entry): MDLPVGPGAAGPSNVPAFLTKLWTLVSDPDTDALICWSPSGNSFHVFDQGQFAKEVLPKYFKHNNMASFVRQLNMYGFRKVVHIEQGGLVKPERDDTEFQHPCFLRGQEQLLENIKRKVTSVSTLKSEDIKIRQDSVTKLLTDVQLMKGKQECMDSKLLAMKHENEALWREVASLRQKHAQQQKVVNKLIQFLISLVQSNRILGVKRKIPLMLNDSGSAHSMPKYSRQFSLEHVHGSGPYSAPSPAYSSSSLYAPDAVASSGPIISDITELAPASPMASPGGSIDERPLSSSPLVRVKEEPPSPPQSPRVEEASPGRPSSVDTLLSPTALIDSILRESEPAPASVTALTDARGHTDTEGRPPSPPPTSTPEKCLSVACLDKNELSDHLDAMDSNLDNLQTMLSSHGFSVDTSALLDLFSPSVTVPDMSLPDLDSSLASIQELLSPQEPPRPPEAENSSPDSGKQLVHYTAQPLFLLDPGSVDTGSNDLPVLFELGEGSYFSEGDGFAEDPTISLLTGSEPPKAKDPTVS
# In short: as §1
# SPIC = target: T8, SPIC (Homo sapiens, UniProt Q8N5J4 1-248); settings: protein: recombinant; tags: N-terminal GST; dsDNA, one strand shown
# T8 sequence: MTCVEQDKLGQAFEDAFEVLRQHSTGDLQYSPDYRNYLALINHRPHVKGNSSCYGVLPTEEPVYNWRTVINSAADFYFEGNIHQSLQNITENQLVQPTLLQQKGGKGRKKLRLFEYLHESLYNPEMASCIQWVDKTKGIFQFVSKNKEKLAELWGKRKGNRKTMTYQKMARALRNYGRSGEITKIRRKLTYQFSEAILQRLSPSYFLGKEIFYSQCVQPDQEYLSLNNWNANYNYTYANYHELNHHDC
# In short: as §1
# ELF4 = ELF4 (Homo sapiens, UniProt Q99607 1-663); settings: protein: recombinant; tags: N-terminal GST; dsDNA, one strand shown
# ELF4, sequence (Q99607 whole entry): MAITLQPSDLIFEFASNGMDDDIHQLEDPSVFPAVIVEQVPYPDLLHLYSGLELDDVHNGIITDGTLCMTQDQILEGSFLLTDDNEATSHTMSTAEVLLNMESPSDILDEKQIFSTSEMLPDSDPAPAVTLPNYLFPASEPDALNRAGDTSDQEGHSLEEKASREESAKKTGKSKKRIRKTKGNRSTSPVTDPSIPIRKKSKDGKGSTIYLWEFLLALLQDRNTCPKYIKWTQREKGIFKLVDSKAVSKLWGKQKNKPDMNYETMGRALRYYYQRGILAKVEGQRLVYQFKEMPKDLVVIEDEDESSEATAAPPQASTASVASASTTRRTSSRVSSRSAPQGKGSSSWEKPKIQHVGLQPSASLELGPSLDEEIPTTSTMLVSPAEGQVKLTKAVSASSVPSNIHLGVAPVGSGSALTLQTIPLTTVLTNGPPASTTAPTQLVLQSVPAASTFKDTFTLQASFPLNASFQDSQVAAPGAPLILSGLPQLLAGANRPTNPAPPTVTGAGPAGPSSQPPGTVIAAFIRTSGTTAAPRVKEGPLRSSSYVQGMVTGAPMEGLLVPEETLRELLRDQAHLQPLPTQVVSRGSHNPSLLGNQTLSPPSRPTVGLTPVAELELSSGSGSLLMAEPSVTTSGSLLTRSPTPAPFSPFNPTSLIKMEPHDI
# In short: as §1
# ELK4 = target: T9, ELK4 (Homo sapiens, UniProt P28324-2 1-405); settings: protein: recombinant; tags: N-terminal GST; dsDNA, one strand shown
# T9 sequence: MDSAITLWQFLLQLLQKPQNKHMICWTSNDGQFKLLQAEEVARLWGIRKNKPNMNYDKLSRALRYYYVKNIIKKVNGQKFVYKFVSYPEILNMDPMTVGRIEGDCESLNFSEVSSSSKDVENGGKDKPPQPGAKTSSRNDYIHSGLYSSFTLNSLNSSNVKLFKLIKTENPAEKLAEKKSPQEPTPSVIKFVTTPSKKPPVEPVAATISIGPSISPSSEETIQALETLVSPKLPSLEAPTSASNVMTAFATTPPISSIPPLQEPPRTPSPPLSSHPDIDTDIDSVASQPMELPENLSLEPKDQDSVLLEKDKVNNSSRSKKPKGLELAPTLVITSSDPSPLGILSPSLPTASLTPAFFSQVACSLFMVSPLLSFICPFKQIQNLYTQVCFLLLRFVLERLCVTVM
# In short: as §1
# ETV2 = target: T10, ETV2 (Homo sapiens, UniProt O00321 1-342); settings: protein: recombinant; tags: N-terminal GST; dsDNA, one strand shown
# T10 sequence: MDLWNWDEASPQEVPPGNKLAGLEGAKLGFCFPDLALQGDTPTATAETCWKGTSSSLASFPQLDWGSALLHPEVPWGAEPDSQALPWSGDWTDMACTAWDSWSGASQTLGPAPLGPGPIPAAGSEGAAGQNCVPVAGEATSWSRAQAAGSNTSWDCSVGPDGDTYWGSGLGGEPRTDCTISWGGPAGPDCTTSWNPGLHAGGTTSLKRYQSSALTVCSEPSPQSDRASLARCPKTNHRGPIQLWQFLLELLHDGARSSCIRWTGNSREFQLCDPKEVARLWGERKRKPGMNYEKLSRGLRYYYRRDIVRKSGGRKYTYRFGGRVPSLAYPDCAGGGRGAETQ
# In short: as §1
# ELF3 = target: T11, ELF3 (Homo sapiens, UniProt P78545 1-371); settings: protein: recombinant; tags: N-terminal GST; dsDNA, one strand shown
# T11 sequence: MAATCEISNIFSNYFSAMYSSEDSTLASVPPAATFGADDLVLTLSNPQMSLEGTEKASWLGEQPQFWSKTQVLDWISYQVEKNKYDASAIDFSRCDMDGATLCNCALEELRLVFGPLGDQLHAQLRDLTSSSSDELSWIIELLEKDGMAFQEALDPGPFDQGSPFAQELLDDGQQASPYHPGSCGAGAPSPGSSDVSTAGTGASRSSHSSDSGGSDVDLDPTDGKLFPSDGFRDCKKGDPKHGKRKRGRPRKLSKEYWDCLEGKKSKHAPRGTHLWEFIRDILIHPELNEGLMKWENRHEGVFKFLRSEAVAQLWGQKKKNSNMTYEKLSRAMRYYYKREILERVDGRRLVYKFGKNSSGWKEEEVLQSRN
# In short: as §1
# CRX = CRX (Homo sapiens, UniProt O43186 1-299); settings: protein: recombinant; tags: N-terminal GST; dsDNA, one strand shown
# CRX, sequence (O43186 whole entry): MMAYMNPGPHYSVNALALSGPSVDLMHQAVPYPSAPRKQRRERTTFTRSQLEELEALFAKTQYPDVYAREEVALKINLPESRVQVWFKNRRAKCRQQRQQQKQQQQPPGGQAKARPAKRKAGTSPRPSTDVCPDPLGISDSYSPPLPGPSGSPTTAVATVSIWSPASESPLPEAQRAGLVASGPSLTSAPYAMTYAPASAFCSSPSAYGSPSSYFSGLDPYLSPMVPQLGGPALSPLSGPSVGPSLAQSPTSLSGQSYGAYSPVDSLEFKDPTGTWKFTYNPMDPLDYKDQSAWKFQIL
# In short: as §1
# ETV1 = ETV1 (Homo sapiens, UniProt P50549 1-477); settings: protein: recombinant; tags: N-terminal GST; dsDNA, one strand shown
# ETV1, sequence (P50549 whole entry): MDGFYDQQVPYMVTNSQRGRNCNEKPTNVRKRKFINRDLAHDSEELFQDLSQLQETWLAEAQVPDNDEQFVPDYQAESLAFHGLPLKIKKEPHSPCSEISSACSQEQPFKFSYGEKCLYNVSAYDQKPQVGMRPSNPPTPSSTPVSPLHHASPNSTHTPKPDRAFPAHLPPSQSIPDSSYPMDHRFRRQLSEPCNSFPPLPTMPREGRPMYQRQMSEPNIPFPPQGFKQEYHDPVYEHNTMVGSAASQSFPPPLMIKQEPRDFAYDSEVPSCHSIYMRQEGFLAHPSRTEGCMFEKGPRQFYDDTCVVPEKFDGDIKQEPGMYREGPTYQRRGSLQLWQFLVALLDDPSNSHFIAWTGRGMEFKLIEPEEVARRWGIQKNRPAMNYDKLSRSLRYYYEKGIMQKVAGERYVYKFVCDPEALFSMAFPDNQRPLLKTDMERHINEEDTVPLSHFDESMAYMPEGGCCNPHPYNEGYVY
# In short: as §1
sequence,measurement,setting,value
TACAAT,binding signal,FLI1,"1.29 fold enrichment (6-mer frequency, TF over GST control)"
same,binding signal,ELK1,"1.28 fold enrichment (6-mer frequency, TF over GST control)"
same,binding signal,GABPA,"1.32 fold enrichment (6-mer frequency, TF over GST control)"
same,binding signal,ERG,"1.29 fold enrichment (6-mer frequency, TF over GST control)"
same,binding signal,ELF1,"1.3 fold enrichment (6-mer frequency, TF over GST control)"
same,binding signal,EHF,"1.38 fold enrichment (6-mer frequency, TF over GST control)"
same,binding signal,SPI1,"1.25 fold enrichment (6-mer frequency, TF over GST control)"
same,binding signal,SPIB,"1.26 fold enrichment (6-mer frequency, TF over GST control)"
same,binding signal,ELK3,"1.21 fold enrichment (6-mer frequency, TF over GST control)"
same,binding signal,FEV,"1.29 fold enrichment (6-mer frequency, TF over GST control)"
same,binding signal,ETV5,"1.3 fold enrichment (6-mer frequency, TF over GST control)"
same,binding signal,HSF1,"1.32 fold enrichment (6-mer frequency, TF over GST control)"
same,binding signal,SPIC,"1.25 fold enrichment (6-mer frequency, TF over GST control)"
same,binding signal,ELF4,"1.26 fold enrichment (6-mer frequency, TF over GST control)"
same,binding signal,ELK4,"1.47 fold enrichment (6-mer frequency, TF over GST control)"
same,binding signal,ETV2,"1.31 fold enrichment (6-mer frequency, TF over GST control)"
same,binding signal,ELF3,"1.36 fold enrichment (6-mer frequency, TF over GST control)"
same,binding signal,CRX,"1.44 fold enrichment (6-mer frequency, TF over GST control)"
same,binding signal,ETV1,"1.33 fold enrichment (6-mer frequency, TF over GST control)"
